Measurements as given in PubChem BioAssay (NCATS).
Results filed as inconclusive are left out. A call without a number means that no potency is given here. Calls of active or inactive are those of the source. Calls come from the whole dose curve; as a rule, active = well fitted curve in the direction sought with a large enough effect; inconclusive = small, poorly fitted or top-dose-only effect, or another doubt; inactive = no such curve, though single readings can be large; an effect the other way counts as inactive or inconclusive.

How the values were obtained:
[1] = molecular target: ATP-dependent DNA helicase Q1 (Homo sapiens) (UniProt P46063); assay: qHTS Validation Assay for Inhibitors of RecQ-Like Dna Helicase 1 (RECQ1) (AID 2353)
In short: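 50 nM RECQ1T1 preincubated 15 min with compound in Tris pH 8.0 buffer with MgCl2, DTT, Tween-20 and 2.5 ug/ml poly(dI-dC); started with 200 nM TAMRA/BHQ-2 forked duplex and 2 mM ATP. Unwinding read as fluorescence (525/598 nm), two reads 2 h apart.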

[2] = Cytometric Cell-Based qHTS for Inhibitors of the mTORC1 Signaling Pathway in MEF (Tsc2-/-, p53-/-) Cells (AID 2660);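 note: percent of cells above a phospho-rpS6 to PI ratio cutoff in each well; series mostly up to about 38 µM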
In short: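 Tsc2-/-, p53-/- MEFs (empty vector) exposed to compound 24 h at 37 C, fixed, stained with Alexa-488 anti-phospho-rpS6 Ser235/236 and propidium iodide. Acumen laser scanning; phospho-S6/PI ratio thresholded against 7.5 nM rapamycin, reported as % positive cells.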

[3] = molecular target: Ferritin light chain (Equus caballus) (UniProt P02791); assay: qHTS Validation Assay for Identification of Novel General Anesthetics (AID 2323); note: series mostly up to about 77 µM
In short: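 Normalized fluorescence response, scaled between free 1-AMA and 1-AMA/apoferritin complex, fitted to a four-parameter Hill equation for concentration-effect values. Binding mix: 10 uM horse-spleen apoferritin, 50% saturated 1-AMA in PBS; read 380/535 nm after 10 min.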

[4] = High Content Imaging Cell-Based qHTS for Inhibitors of the mTORC1 Signaling Pathway in MEF (Tsc2-/-, p53-/-) Cells (AID 2666);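 note: percent of cells scored positive for phospho-rpS6 Ser235/236 immunostaining by imaging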; note: potency is the fitted concentration of half-maximal effect
In short: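 Read-out: % positive cells per well, with thresholds from highest- and lowest-signal wells, based on phospho-rpS6 (Ser235/236) intensity normalized to Hoechst nuclear stain. Cells: Tsc2-/-, p53-/- MEFs carrying empty vector; compound 24 hrs, 37 degree Celsius.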

[5] = Cytometry Cell-Based qHTS for Inhibitors of the mTORC1 Signaling Pathway in MEF cells (AID 2668);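 note: Tsc2-/- p53-/- mouse embryonic fibroblasts stably re-expressing wild-type Tsc2; percent cells positive for phospho-rpS6 Ser235/236 relative to propidium iodide stain; series mostly up to about 38 µM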
In short: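 In MEFs grown in DMEM + 10% FBS, a 24 hrs compound exposure preceded imaging of phospho-rpS6 Ser235/236 by laser-scanning cytometry.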

[6] = High Content Imaging Cell-Based qHTS for Inhibitors of the mTORC1 Signaling Pathway in MEF Cells (AID 2667); note: potency is the fitted concentration of half-maximal effect
In short: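 MEF (Tsc2-/-, p53-/-, WT Tsc2 re-expressed); cpd 24 h, 37 °C; PFA fix; Alexa-488 anti-p-rpS6 Ser235/236, PI, Hoechst; IN Cell imaging; Hoechst/Alexa-488 intensity ratio; % active cells, thresholds set from rapamycin and DMSO wells.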

Chain of ATP-dependent DNA helicase Q1 (Homo sapiens) (P46063 whole entry, looked up): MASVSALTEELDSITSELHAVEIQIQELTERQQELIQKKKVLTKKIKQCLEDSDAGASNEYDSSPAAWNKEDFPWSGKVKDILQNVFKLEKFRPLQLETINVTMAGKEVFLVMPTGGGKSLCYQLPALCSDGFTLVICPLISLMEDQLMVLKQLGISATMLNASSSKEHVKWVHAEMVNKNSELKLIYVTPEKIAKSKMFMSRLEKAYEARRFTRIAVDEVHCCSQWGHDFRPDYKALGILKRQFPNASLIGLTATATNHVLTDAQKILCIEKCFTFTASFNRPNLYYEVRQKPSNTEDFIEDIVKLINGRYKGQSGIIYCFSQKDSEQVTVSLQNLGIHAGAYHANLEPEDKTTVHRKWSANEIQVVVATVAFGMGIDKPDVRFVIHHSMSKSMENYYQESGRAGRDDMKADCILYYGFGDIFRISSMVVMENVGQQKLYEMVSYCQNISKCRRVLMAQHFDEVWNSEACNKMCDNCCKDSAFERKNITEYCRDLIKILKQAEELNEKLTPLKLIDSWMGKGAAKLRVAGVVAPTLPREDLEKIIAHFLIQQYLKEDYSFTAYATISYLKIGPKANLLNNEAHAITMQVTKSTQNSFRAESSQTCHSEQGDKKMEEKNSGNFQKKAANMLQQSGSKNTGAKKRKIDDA
Chain of Ferritin light chain (Equus caballus) (P02791 2-175 limits assumed): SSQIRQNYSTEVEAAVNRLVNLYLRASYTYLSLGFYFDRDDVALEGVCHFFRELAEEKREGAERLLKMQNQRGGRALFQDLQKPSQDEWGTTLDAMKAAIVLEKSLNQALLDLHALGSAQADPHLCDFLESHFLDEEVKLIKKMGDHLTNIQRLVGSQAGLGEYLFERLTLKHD

Row | SMILES | Potency [1] | outcome [2] | outcome [3] | Potency [4] | Potency [5] | Potency [6]
1 | COCCCC/C(=N\OCCN)c1ccc(C(F)(F)F)cc1 | inactive | inactive | – | – | – | –
2 | C[C@]12CCC(=O)C=C1CC[C@@H]1[C@@H]2CC[C@@]2(C)[C@H]1CC[C@]2(O)C(=O)CO | inactive | inactive | inactive | inactive | inactive | –
3 | CCn1cc(C(=O)O)c(=O)c2cc3c(cc21)OCO3 | inactive | inactive | – | inactive | inactive | inactive
4 | CC(N=C(NC#N)Nc1ccncc1)C(C)(C)C (stereo not drawn) | inactive | inactive | – | inactive | – | inactive
5 | COC(=O)[C@@H](N)Cc1ccc(O)c(O)c1 | inactive | inactive | – | inactive | inactive | inactive
6 | CCn1ccnc1CC1COc2ccccc2O1 (stereo not drawn) | – | inactive | inactive | – | inactive | inactive
7 | NC(N)=N/N=C/c1c(Cl)cccc1Cl | – | inactive | inactive | inactive | – | inactive
8 | CCN(CC)CCOCCOC(=O)C1(c2ccccc2)CCCC1 | inactive | inactive | inactive | – | – | –
9 | COc1ccc2c(c1OC)C(=O)O[C@@H]2[C@H]1c2c(cc3c(c2OC)OCO3)CCN1C | – | inactive | – | inactive | inactive | –
10 | CCN(CC)CCCN(c1ccccc1)C1Cc2ccccc2C1 | – | inactive | – | inactive | – | –
11 | CSc1ccc(C(=O)c2[nH]c(=O)[nH]c2C)cc1 | – | inactive | inactive | – | inactive | –
12 | CCn1nc(C(=O)O)c(=O)c2cc3c(cc21)OCO3 | inactive | inactive | inactive | – | – | inactive
13 | Cc1cccc(C)c1NC(=O)C(C)N (stereo not drawn) | – | inactive | – | inactive | inactive | –
14 | CC(=O)[C@@]1(O)CC[C@H]2[C@@H]3CCC4=CC(=O)CC[C@]4(C)[C@H]3CC[C@@]21C | – | inactive | – | inactive | – | inactive
15 | CN(C)CC/C=C1\c2ccccc2COc2ccccc21 | – | inactive | inactive | – | – | inactive
16 | CC(C)(C)c1ccc(C(=O)CCCN2CCC(OC(c3ccccc3)c3ccccc3)CC2)cc1 | – | – | – | 20.7 µM (active) | – | 4.65 µM (active)
17 | CCOC(=O)c1cnc2c(cnn2CC)c1NN=C(C)C | inactive | inactive | – | inactive | inactive | –
18 | COc1ccc([C@@H]2Sc3ccccc3N(CCN(C)C)C(=O)[C@@H]2OC(C)=O)cc1 | – | inactive | – | inactive | – | –
19 | CCCN1C[C@H](CSC)C[C@@H]2c3cccc4[nH]cc(c34)C[C@H]21 | – | inactive | inactive | inactive | – | inactive
20 | Brc1c(NC2=NCCN2)ccc2nccnc12 | inactive | inactive | – | – | inactive | –
21 | CC(C)(Oc1ccc(CCNC(=O)c2ccc(Cl)cc2)cc1)C(=O)O | – | inactive | – | inactive | – | inactive
22 | COC(=O)C1=C(C)NC(C)=C(C(=O)OCCN(C)Cc2ccccc2)C1c1cccc([N+](=O)[O-])c1 (stereo not drawn) | inactive | – | – | – | – | 18.5 µM (active)
